A short description of assay [1]: Nuclear factor erythroid 2-related factor 2/antioxidant responsive element (Nrf2/ARE) small molecule agonists: qHTS cell viability counter screen in human keratinocytes (AID 1919968; active means well fitted curve in the direction sought with a large enough effect in the repeat runs; an effect the other way counts as inactive or inconclusive; further: nearly all actives have a fitted effect of over 55% in size; further: potency means the concentration at half of the fitted maximal effect). Put shortly: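 Stably transfected HaCaT (KeratinoSens), 1,500/well. Test agents in DMSO were applied for 23 h, 37 C/5% CO2. CellTiter-Fluor was incubated 1 h before the fluorescence read.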

Assay [2] is described as follows: Nuclear factor erythroid 2-related factor 2/antioxidant responsive element (Nrf2/ARE) small molecule agonists: luciferase reporter gene qHTS assay in human keratinocytes (AID 1919969). Further: nearly all actives have a fitted effect of over 35% in size. Further: potency means the concentration at half of the fitted maximal effect.
Assay [3] addresses Gonadotropin-releasing hormone receptor (Homo sapiens) (UniProt P30968). Description: Human gonadotropin-releasing hormone receptor (GnRHR) small molecule agonists, calcium flux assay in GnRHR-HEK293 cells (AID 1920063). Further: nearly all actives have a fitted effect of over 35% in size. Put shortly:
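Stable human GnRHR HEK293 line. 18 h plating, then calcium dye for 1 h at 37 C. Agonist-mode compound addition from DMSO stocks; fluorescence monitored 3 min.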

For assay [4], the target named is KiSS-1 receptor (Homo sapiens) (UniProt Q969F8). The assay can be described thus: Human kisspeptin (KISS1R) small molecule agonists, calcium flux assay in KISS1R-HEK293 cells (AID 1920064; active means well fitted curve in the direction sought with a large enough effect in the repeat runs; an effect the other way counts as inactive or inconclusive). Put shortly: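 After overnight (18 h) culture at 37 C/5% CO2, human KISS1R-HEK293 cells received calcium dye for 1 h, then test compound; emission at 540 nm (excitation 480 nm) was tracked for 3 min.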

A short description of assay [5]: G protein-coupled receptor (GPCR) small molecule agonists, calcium flux assay: HEK293 wild type cell line counter screen (AID 1920065). Put shortly:
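Following 18 h incubation at 37 C/5% CO2, plates got calcium dye for 1 h; compounds, ATP or DMSO were then pinned in and fluorescence followed kinetically (480/540 nm).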

A short description of assay [6]: p53 small molecule agonists, cell-based qHTS assay with human liver microsomes (AID 1963577).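 Further: p53 response element beta-lactamase reporter cells with liver microsomes plus NADPH.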 Put shortly:
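Reporter activation was measured by LiveBLAzer fluorescence intensity in p53RE-bla cells, which had been exposed to compounds for 16 h at 37 C alongside 0.5 mg/mL human liver microsomes and 0.5 mg/mL NADPH (final concentrations).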

Assay [7] can be described thus: p53 small molecule agonists, cell-based qHTS assay with rat liver microsomes (AID 1963578). Put shortly: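 Compound in DMSO added to p53RE-bla cells 5 h post-plating; rat microsomes/NADPH 0.5 mg/mL final; 16 h, 37 C; LiveBLAzer 2 h RT.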
Assay [8] in a line: p53 small molecule agonists, cell-based qHTS assay with rat liver microsomes: qHTS cell viability counter screen (AID 1963580). Further: nearly all actives have a fitted effect of over 45% in size. Further: potency means the concentration at half of the fitted maximal effect. Put shortly:
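Luminescent ATP readout (CellTiter-Glo, 30 min at room temperature) reports viability of p53RE-bla HCT-116 cells after 16 h at 37 C with test compounds under metabolic activation by rat liver microsomes and NADPH at 0.5 mg/mL final each.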

Assay [9] is described as follows: p53 small molecule agonists, cell-based qHTS assay (AID 1963582; active means well fitted activation curve with a large enough effect in the signal ratio in the repeat runs, not every such curve was filed as active; the % refers to the signal ratio). Put shortly:
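Measured: fluorescence from cleaved LiveBLAzer substrate. System: p53RE-bla cells, 16 h compound treatment at 37 C, 2 h substrate step at room temperature.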

Assay [10] deals with 5-hydroxytryptamine receptor 2A (Homo sapiens) (UniProt P28223). The assay can be described thus: 5-hydroxytryptamine receptor 2A (HTR2A) small molecule antagonists, cell-based qHTS assay (AID 1963586). Further: nearly all actives have a fitted effect of over 45% in size. Put shortly: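 CHO cells stably expressing human HTR2A were plated for 18 h at 37 C, then loaded with calcium dye for 1 h. Compounds were preincubated 5 min at room temperature before DOI (4 nM solution) was added. Kinetic fluorescence was read for 3 min.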

For assay [11] the target is unchanged. Description: 5-hydroxytryptamine receptor 2A (HTR2A) small molecule agonists, cell-based qHTS assay (AID 1963587). Further: nearly all actives have a fitted effect of over 30% in size. Further: potency means the concentration at half of the fitted maximal effect. Put shortly: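 HTR2A-CHO cells, plated 18 h at 37 C/5% CO2, dye-loaded 1 h at 37 C; compounds in DMSO added by pin tool (agonist mode). Intracellular calcium flux read as kinetic fluorescence on FDSS over 2 min at 1 s intervals.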
Assay [12] has as its target Muscarinic acetylcholine receptor M1 (Homo sapiens) (UniProt P11229). Description: Cholinergic receptor muscarinic 1 (CHRM1) small molecule antagonists, cell-based qHTS assay (AID 1963588). Further: nearly all actives have a fitted effect of over 40% in size. Put shortly:
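Compounds were tested at 15 concentrations in three independent runs. Dye-loaded CHRM1-CHO cells were exposed 5 min at room temperature before stimulation by acetylcholine added at 50nM. Intracellular calcium was read kinetically on FDSS for 3 min.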

Assay [13] has the same target. The assay can be described thus: Cholinergic receptor muscarinic 1 (CHRM1) small molecule agonists, cell-based qHTS assay (AID 1963589). Further: nearly all actives have a fitted effect of over 35% in size. Put shortly:
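Kinetic fluorescence (1 s intervals) of calcium-sensitive dye in human M1 CHO cells after compound addition; cells pre-incubated 18 h at 37 C/5% CO2 and dye-loaded 1 h.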

Assay [14] is described as follows: cAMP Responsive Elements (CRE) small molecule agonists, cell-based qHTS assay (AID 1963590). Put shortly: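 Test agents in DMSO were incubated 3 h at 37 C/5% CO2 with CRE-bla HEK 293T cells seeded 18 h earlier; LiveBLAzer B/G FRET substrate was added and read after 2 h at room temperature.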
Assay [15] can be described thus: cAMP Responsive Elements (CRE) small molecule antagonists, cell-based qHTS assay (AID 1963591; active means well fitted inhibition curve with a large enough effect in the signal ratio in the repeat runs, not every such curve was filed as active; the % refers to the signal ratio). Put shortly:
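Reporter line CRE-bla HEK 293T in dialyzed-FBS DMEM; cells preincubated 18 h, treated 3 h with compound plus NKH477 (0.25 uM final); LiveBLAzer FRET, 2 h RT.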

Assay [16] addresses Beta-2 adrenergic receptor (Homo sapiens) (UniProt P07550). Description: Adrenergic beta2 receptor (ADRB2) small molecule antagonists, cell-based qHTS assay (AID 1963592). Further: series mostly up to about 92 µM; nearly all actives have a fitted effect of over 50% in size. Put shortly:
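Assay format: CHO-ADRB2 cells, 18-20hr seeding at 37C/5% CO2, then compound plus 1nM isoproterenol agonist mix for 0.5hr RT. Homogeneous time-resolved fluorescence cAMP detection after 1hr, expressed as 665/615 nm ratio.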

Assay [17] has as its target D(2) dopamine receptor (Homo sapiens) (UniProt P14416). Description: Dopamine D2 receptor (DRD2) small molecule agonists, cell-based qHTS assay (AID 1963594). Further: nearly all actives have a fitted effect of over 35% in size. Put shortly:
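HEK293 cells stably expressing DRD2 were cultured 24 h at 37 C, then given Ro20-1724 (0.1 mM final) and compounds for 10 min at room temperature. NKH477 (200nM) was then added for 30 min. cAMP was read by HTRF.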

Assay [18] has the same target. The assay can be described thus: Dopamine D2 receptor (DRD2) small molecule antagonists, cell-based qHTS assay (AID 1963595; active means well fitted inhibition curve with a large enough effect in the signal ratio in the repeat runs, with a control signal flat; the % refers to the signal ratio). Put shortly:
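Antagonism was scored as restored cAMP in HEK293-DRD2 cells. These cells were stimulated with 200 nM NKH477 and 12 nM quinpirole for 30 min at room temperature, in the presence of 0.1 mM Ro20-1724.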

The nature of assay [19]: p53 small molecule agonists, cell-based qHTS assay: qHTS cell viability counter screen (AID 1963581). Further: nearly all actives have a fitted effect of over 45% in size. Further: potency means the concentration at half of the fitted maximal effect. Put shortly: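 qHTS counter screen: 16 h compound exposure at 37 C of p53RE-bla HCT-116 cells (4,000 per well, seeded 5 h prior), cell viability by ATP luminescence.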
Assay [20] concerns the target Beta-2 adrenergic receptor (Homo sapiens) (UniProt P07550). Description: Adrenergic beta2 receptor (ADRB2) small molecule agonists, cell-based qHTS assay (AID 1963593).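 Further: CHO cells stably overexpressing human ADRB2.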 Put shortly:
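CHO cells stably over-expressing ADRB2 were plated overnight at 37C, then dosed with compounds plus a stimulation mix containing 100uM IBMX and 25uM Ro-20-1724 for 0.5hr at room temperature. cAMP was measured by HTRF competition, 1hr.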

A number with no mark means an inactive call. Inconclusive results are not listed. Calls of active or inactive are those of the source. Unless noted, the call rests on the fitted dose curve.

Sequence of D(2) dopamine receptor (Homo sapiens) (P14416 whole entry, looked up): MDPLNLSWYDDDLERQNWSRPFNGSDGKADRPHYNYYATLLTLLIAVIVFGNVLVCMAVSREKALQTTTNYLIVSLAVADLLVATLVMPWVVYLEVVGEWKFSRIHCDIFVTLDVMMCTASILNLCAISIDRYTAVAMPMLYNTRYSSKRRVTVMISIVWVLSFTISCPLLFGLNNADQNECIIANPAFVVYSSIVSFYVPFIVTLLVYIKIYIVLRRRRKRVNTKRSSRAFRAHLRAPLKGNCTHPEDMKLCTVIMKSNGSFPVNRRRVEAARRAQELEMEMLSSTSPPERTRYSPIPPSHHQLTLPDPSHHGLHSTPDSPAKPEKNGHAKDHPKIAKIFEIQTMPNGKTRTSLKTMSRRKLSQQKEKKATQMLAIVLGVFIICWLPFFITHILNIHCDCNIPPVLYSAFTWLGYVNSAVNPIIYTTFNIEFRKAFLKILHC
Sequence of 5-hydroxytryptamine receptor 2A (Homo sapiens) (P28223 whole entry, looked up): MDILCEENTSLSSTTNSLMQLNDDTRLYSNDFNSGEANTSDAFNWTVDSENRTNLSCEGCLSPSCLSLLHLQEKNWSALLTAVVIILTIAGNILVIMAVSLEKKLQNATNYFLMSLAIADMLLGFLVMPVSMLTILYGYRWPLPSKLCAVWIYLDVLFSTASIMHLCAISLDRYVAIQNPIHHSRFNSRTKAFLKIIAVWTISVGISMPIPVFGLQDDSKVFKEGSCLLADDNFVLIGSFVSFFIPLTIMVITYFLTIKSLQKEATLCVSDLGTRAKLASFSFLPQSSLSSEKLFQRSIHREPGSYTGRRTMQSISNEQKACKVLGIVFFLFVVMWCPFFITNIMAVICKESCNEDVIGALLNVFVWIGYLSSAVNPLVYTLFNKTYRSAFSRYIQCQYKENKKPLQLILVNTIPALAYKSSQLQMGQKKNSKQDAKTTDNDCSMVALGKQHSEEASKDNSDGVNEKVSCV
Sequence of Gonadotropin-releasing hormone receptor (Homo sapiens) (P30968 whole entry, looked up): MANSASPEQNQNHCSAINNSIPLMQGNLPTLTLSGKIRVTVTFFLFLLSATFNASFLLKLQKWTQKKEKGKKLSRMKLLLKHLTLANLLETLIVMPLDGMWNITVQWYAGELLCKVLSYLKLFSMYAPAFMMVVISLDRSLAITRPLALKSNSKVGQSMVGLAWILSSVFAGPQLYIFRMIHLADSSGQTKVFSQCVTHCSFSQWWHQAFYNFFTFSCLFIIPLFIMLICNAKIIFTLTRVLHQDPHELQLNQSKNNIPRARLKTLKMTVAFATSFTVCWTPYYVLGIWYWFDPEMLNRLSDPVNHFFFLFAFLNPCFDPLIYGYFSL
Sequence of KiSS-1 receptor (Homo sapiens) (Q969F8 whole entry, looked up): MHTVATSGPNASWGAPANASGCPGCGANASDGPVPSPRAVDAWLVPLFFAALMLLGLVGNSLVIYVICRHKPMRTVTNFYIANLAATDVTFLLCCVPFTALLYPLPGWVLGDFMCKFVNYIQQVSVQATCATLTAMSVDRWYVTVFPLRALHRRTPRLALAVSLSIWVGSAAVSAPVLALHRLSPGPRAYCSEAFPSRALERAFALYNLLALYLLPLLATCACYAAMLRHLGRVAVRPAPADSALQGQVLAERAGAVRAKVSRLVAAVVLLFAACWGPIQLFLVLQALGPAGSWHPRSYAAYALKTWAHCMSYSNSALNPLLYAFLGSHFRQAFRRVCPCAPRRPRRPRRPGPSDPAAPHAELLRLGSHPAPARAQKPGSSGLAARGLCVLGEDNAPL
Sequence of Muscarinic acetylcholine receptor M1 (Homo sapiens) (P11229 whole entry, looked up): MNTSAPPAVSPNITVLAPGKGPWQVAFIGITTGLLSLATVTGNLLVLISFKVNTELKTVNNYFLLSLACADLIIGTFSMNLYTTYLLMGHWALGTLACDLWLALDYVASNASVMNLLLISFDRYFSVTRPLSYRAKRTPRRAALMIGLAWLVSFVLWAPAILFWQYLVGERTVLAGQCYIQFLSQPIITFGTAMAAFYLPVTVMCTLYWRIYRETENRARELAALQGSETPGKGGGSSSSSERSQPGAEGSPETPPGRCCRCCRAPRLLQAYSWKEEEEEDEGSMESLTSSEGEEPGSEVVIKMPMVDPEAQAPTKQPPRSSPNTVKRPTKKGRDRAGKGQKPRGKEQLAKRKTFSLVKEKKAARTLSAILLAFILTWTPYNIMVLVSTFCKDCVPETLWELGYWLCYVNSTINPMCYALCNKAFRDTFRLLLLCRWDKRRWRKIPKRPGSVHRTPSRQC
Sequence of Beta-2 adrenergic receptor (Homo sapiens) (P07550 whole entry, looked up): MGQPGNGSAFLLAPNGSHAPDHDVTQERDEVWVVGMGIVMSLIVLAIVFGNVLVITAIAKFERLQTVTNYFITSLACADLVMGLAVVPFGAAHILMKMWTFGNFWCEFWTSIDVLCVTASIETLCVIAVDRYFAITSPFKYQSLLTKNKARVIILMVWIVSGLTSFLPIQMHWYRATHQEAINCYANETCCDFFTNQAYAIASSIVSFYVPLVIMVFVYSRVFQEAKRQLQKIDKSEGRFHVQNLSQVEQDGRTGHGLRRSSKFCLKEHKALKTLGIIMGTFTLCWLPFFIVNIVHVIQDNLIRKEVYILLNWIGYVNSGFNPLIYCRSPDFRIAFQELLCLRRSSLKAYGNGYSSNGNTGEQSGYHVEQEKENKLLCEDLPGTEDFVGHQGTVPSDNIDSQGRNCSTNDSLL

Regarding `COc1ccc(CN(CCN(C)C)c2ncccn2)cc1`, the Potency entry in assay [1], in assay [2], in [3], in assay [6], in [7] and in assay [8] was “inactive” in each case. For the same compound, the Potency entry in assay [9], in [10], in assay [11], in [12], in assay [13] and in [14] was “inactive” in each case. In addition, the Potency entry in assay [15], in [16], in [17] and in [18] was “inactive” in each case. Also, the result in [4] and in [5] was inactive.
As for `CC(C)(C)C1CCC(=O)CC1`, the Potency entry in assay [1], in assay [3], in assay [6], in assay [7], in assay [8] and in assay [9] was “inactive” each time. Further, the Potency entry in assay [10], in assay [11], in assay [12], in [13], in assay [14] and in [15] was “inactive” in each case. Further, the Potency result in assay [16], in [17] and in assay [18] was “inactive” throughout. The Potency in assay [2] was 68.6 µM (active). Also, the outcome in [4] and in assay [5] was inactive.
As to `CCCCCCCCCCCCCCN(CCO)CCO`, the Potency in assay [1] is 27.3 µM (active); in [11], 21.9 µM (active). For the same compound, the Potency entry in assay [2], in assay [3], in [6], in assay [7], in assay [8] and in [19] was “inactive” throughout. Besides, the Potency result in [10], in [16], in [17] and in assay [18] was “inactive” throughout. The result in assay [4] and in [5] was inactive.
With `CCN(CC)c1ccc(C(=C2C=CC(=[N+](CC)CC)C=C2)c2ccc(S(=O)(=O)O)cc2S(=O)(=O)[O-])cc1`, the Potency in assay [1] is 24.3 µM (active); in assay [8] it was 18.2 µM (active); in assay [19], 9.13 µM (active). Moreover, the Potency result in [2], in assay [3], in assay [6], in assay [7], in [10] and in [12] was “inactive” throughout. Besides, the Potency entry in assay [13] and in assay [15] was “inactive” each time. For the same compound, the result in [4] and in [5] was inactive.
Turning to `Oc1ccc2c(c1)OCO2`, the Potency entry in assay [1], in assay [2], in assay [3], in [6], in assay [7] and in [8] was “inactive” each time. In addition, the Potency result in assay [9], in assay [10], in assay [11], in assay [13], in assay [14] and in [15] was “inactive” in each case. Further, the Potency result in assay [16], in assay [17] and in assay [18] was “inactive” throughout. Moreover, the outcome in assay [4] and in [5] was inactive.
Regarding `COS(=O)(=O)C(F)(F)F`, the Potency entry in assay [1], in assay [3], in [6], in assay [7], in assay [19] and in [9] was “inactive” in each case. Moreover, the Potency entry in assay [10], in [11], in assay [13], in assay [14], in assay [15] and in assay [16] was “inactive” in each case. In addition, the Potency entry in assay [17] was “inactive”. The Potency in assay [2] was 71.7 µM (active). Moreover, the outcome in [4] and in assay [5] was inactive.
In the case of `C[C@H](O)C(=O)Nc1c(I)c(C(=O)NC(CO)CO)c(I)c(C(=O)NC(CO)CO)c1I`, the Potency result in assay [1], in assay [2], in assay [3], in assay [6], in [7] and in assay [19] was “inactive” each time. Also, the Potency entry in assay [9], in assay [10], in [11], in [14], in [15] and in assay [16] was “inactive” in each case. The Potency result in assay [17] and in [18] was “inactive” each time. The outcome in assay [4] and in [5] was inactive.
Take `N#Cc1c(F)cccc1F`: the Potency result in assay [1], in assay [2], in assay [3], in assay [6], in [7] and in assay [8] was “inactive” throughout. The Potency result in assay [19], in assay [11], in assay [12], in assay [13], in assay [14] and in assay [15] was “inactive” in each case. The Potency result in [16], in [20], in assay [17] and in assay [18] was “inactive” throughout. Besides, the outcome in assay [4] and in [5] was inactive.

For the origin of these results see PubChem BioAssay (Tox21).
